# Screening results as filed in PubChem BioAssay.
# Hits are enriched below; roughly 0.93% of the tested compounds scored in any of these assays.
# Six1-Eya2 blk: inhibitors of human Six1/Eya2 interaction | activity change, % (concentration not given with the values) | hit rate 0.56% among 360,000 | Q15475+O00167 | AlphaScreen GST-Six1/His-Eya2 binding, biochemical; active compounds read low | AID 651725
#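 Six1/Eya2 binding was read as AlphaScreen signal after compounds were pinned into GST-Six1 plus His-tagged Eya2 (5X stock 250/500 nM) in pH 8.0 Tris/NaCl/TCEP buffer, beads added, then incubated 1 h, 37 C, dark.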
# PKM2 activator: increases activity of human pyruvate kinase M2; P14618; purified PKM2, Kinase-Glo ATP luminescence, activation; response scale: 0% is enzyme alone, no compound; Potency, µM (titrated, usually from 57.5 µM), for inactives: at the highest dose activation, hits mostly activators; hit rate 0.34% among 260,000; AID 1631; active means well fitted activation curve with a large enough effect; inconclusive means small, poorly fitted or top-dose-only effect; inactive means no such curve, though single readings can be large or run the other way; further: potency means the concentration at half of the fitted maximal effect; nearly all actives have a fitted effect of over 55% in size
#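 Kinase-Glo luminescence reports ATP generated from ADP (0.1 mM) and PEP (0.5 mM) by purified hPK-M2 after 1 h at room temperature, pH 7.2 imidazole buffer; intermediate enzyme activity allows detecting inhibitors and activators.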
# CtBP-E1A inh: inhibitors of CtBP/E1A interaction | activity change, % (test concentration not listed) | hit rate 0.49% among 340,000 | AlphaScreen GST-E1A/His-CtBP binding, 1536-well; active compounds read low
#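 Protein mix (5X: 125 nM each GST-E1A, His-CtBP) was incubated with pinned compound 2 h at 37 deg C in dark, in 50 mM Tris pH 8.0 buffer with 300 mM NaCl. Glutathione donor and nickel acceptor beads followed; AlphaScreen signal read after 1 h.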
# MBNL1-CUG inh: MBNL1-poly(CUG) RNA binding inhibition | Q9NR56 | TR-FRET MBNL1-His/biotin-(CUG)12 binding, 665/545 ratio | Potency, µM (titrated, usually from 57.5 µM), for the others: at the highest dose activity change, negative = inhibition, actives largely listed as inhibitors | hit rate 0.036% among 280,000 | AID 2675; active means well fitted inhibition curve with a large enough effect in the signal ratio, with a control signal flat, not every such curve was filed as active; inconclusive means small, poorly fitted or top-dose-only effect, or effect the other way, or a change in a side signal; inactive means no such curve, though single readings can be large or run the other way; the % refers to the signal ratio; further: potency means the concentration at half of the fitted maximal effect
# Target sequence (Q9NR56 whole entry, looked up): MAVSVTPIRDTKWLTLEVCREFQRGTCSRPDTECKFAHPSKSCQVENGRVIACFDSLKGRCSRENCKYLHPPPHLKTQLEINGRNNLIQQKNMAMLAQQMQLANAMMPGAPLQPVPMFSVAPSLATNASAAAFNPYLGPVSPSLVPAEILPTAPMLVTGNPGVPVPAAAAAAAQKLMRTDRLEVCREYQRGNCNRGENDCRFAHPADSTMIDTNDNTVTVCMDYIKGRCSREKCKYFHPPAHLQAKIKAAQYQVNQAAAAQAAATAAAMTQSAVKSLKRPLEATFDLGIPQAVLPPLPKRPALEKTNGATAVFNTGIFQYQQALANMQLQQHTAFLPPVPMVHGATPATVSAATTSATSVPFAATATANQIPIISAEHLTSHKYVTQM
#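 MBNL1-His + Biotin-(CUG)12, cpd titration 92 nM–58 uM; Tb anti-His Ab 0.055 ng/ul, SA-XL665 5 nM (final); 60 min RT; ratiometric 665/545 nm, Ex 340 nm; normalized to buffer and full-complex controls.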
# * hit, by the source's call; ? = inconclusive; nt = no result given; [ ] = another dose, or the depositor's remark. Unless noted, no stated cut-off is given here; in the data, active means activity change below about -65%; inconclusive means mostly about -30% to -63%; inactive means weaker than that. On the % scale 0 is the no-effect control and ±100 the full control effect.
SMILES,Six1-Eya2 blk,PKM2 activator,CtBP-E1A inh,MBNL1-CUG inh
COCc1cc(C)nc(OCC(=O)N/N=C/c2ccc(O)cc2O)c1C#N,-84*,2%,-88*,2%
Cc1cc2c(cc1C)-n1nnnc1C(N(C)Cc1ccccc1)C(=O)N2 (configuration not stated),-9,nt,0,nt
CC1(C(=O)O)CCC(C(=O)Nc2ccccc2O)C1(C)C (configuration not stated),11,-6%,-6,-13%
CCN1C(=O)c2cccc3c(S(=O)(=O)Nc4ccccn4)ccc1c23,0,?,-1,?
CCCCNC(=O)c1nc(C2CCN(S(=O)(=O)c3c(OC)cccc3OC)CC2)oc1-c1ccccc1,-11,nt,-8,nt
CN(C)c1ncnc2c1ncn2[C@H]1CN(Cc2ccc(Cl)cc2)C[C@@H](CO)O1,1,nt,0,nt
O=C(N/N=C/c1ccccn1)c1ccc(Br)o1,-66*,1%,-75*,7%
Cc1cc(=O)n2c3c(sc2n1)C(=O)N(Cc1ccccc1)C3=O,nt,28µM*,nt,10%
COc1cc2c(cc1OC)C1O[C@](c3ccsc3)(C2)Oc2cc(-c3ccccc3)oc(=O)c21,nt,1%[11.5 µM],nt,-9%[11.5 µM]
COc1ccc2nc(SCC(=O)Nc3cc(C)on3)c(C#N)cc2c1,21,nt,-3,13%
O=C(Nc1cccc(S(=O)(=O)N2CCCC2)c1)c1cccc(S(=O)(=O)N2CCOCC2)c1,-9,nt,nt,nt
CC(N)c1csc(Nc2cc(Oc3ccccc3)ncn2)n1 (configuration not stated),?,nt,-68*,nt
c1ccc(N=NC2=NN(c3ccccc3)CS2)cc1,-77*,nt,?,nt
Cc1cccc2cc(C(c3nnnn3C(C)(C)C)N3CCN(C(=O)c4ccco4)CC3)c(=O)[nH]c12 (configuration not stated),2,30%,12,-9%
O=C(Oc1c(CN2CCOCC2)cc(Cl)c2cccnc12)c1ccccc1,?,2%,-78*,13%
c1ccc(Nc2ccccc2Nc2ccccn2)nc1,-6,-3%,-2,6%
O=Nc1ccc(O)c2ncccc12,-89*,-4%,nt,nt
CSc1nc(N)n2nc(C)cc2n1,-89*,nt,-92*,nt
Cc1nc(-[n+]2nc(-c3ccncc3)nn2-c2ccccc2)sc1C,-91*,nt,-88*,nt
COc1cc(C(=O)N(C)C2CCCCC2)cc(OC)c1OC,12,nt,1,nt
COC(=O)C[C@H]1c2ccccc2C2=C(C[C@@H](C)[C@H]3C(=O)N(c4ccccc4)C(=O)[C@@H]23)N1C(=O)OC,nt,-7%[11.5 µM],nt,nt
CCN(CC)c1ccc(N=Cc2ccccc2[N+](=O)[O-])cc1,-80*,-14%,16,11%[11.5 µM]
CCCCOCCCNC(=O)C[C@@H]1C[C@@]2(C(=O)OCC)CCCC=C2N(Cc2ccc(Cl)cc2Cl)C1=O,2,nt,-1,nt
CCOc1ccc(CNc2cccc(SC)c2)cc1,-8,14µM*,-9,5%
O=C(CSc1cccc2cccnc12)N1CCCC1,-93*,1%,-91*,20%
SMILES,Six1-Eya2 blk,PKM2 activator,CtBP-E1A inh,MBNL1-CUG inh
Cc1ccc(C2OCC3(CO2)COC(c2ccc(C)cc2)OC3)cc1 (configuration not stated),10,0%,0,nt
O=C(/C=C/c1ccco1)NCC(=O)N/N=C/c1ccc(Cl)cc1,3,-32%,-12,14%
Cc1cc2c(cc1S(=O)(=O)N(C)c1ccccc1)n(C)c(=O)n2C,-14,13µM*,nt,-1%
CCOc1ccc(C(=O)N2CCN(c3cccc(C)c3C)CC2)cc1,5,14µM*,-2,10%
Cc1ccc(-c2cc(C(=O)N3CCN(c4ncccn4)CC3)c3cc(Br)ccc3n2)o1,-16,8.9µM*,-19,65%
O=C(c1cc(-c2ccccn2)nc2ccc(Br)cc12)N1CCN(S(=O)(=O)c2ccccc2)CC1,3,25µM*,-1,14%
COc1ccccc1NC(=O)CSc1nn2c(=O)c(C)nnc2s1,?,-2%,-82*,2%
COC(=O)c1ccc(C(NC(=O)OCc2ccccc2)/C(=C/[C@@H](C)C(=O)N(C)C)c2cccnc2)cc1 (some centres not stated),nt,0%,nt,nt
CC(=O)Nc1cc(-c2cccc(NS(C)(=O)=O)c2)cn2c(-c3ccc(F)c(Cl)c3)cnc12,-22,nt,-17,nt
CC1(c2nc3ccccc3[nH]2)CCCC2=Nc3ccccc3CN21 (configuration not stated),2,nt,1,nt
O=C(Nc1ccc(Cl)cc1)c1ccc2sc([C@@H]3O[C@H](CO)[C@@H](O)[C@H]3O)nc2c1,-1,nt,-1,nt
Cc1[nH]n(-c2ccccc2)c(=O)c1N=Nc1ccccc1O,-87*,2%,-81*,7%
Cc1nn(C)c(C)c1CN(Cc1nc(-c2ccc(F)cc2F)oc1C)C1CC1,-3,?,-1,12%
COc1ccc(Cc2c(-c3ccccc3)nc3ccc(Br)cn23)c(C)c1,-9,nt,-2,nt
O=C(CSc1nnc(-c2ccc(C(F)(F)F)cn2)o1)Nc1ccccc1Cl,-84*,-8%,?,11%
COc1ccc(OC)c(NC(=O)C2(C)CCN2Cc2ccsc2)c1 (configuration not stated),-22,nt,-11,nt
COc1ccc(N2C(=O)c3ccccc3NC(=O)C2C(=O)Nc2ccc(N3CCOCC3)cc2)cc1 (configuration not stated),0,nt,10,nt
COc1ccc(-c2nc3ccc(Cl)cn3c2Cc2cccc(F)c2)cc1OC,-1,nt,2,nt
CCCCNc1c(-c2ccccn2)nc2nc(C)cc(C)n12,-88*,nt,?,nt
CN1OC[C@@H]2CN[C@H](c3ccc(-c4cc5ccccc5o4)cc3)C[C@@H]21,-4,nt,5,nt
N#Cc1ccsc1NC(=O)c1ccccn1,-67*,-4%,?,8%
CC(C)n1nnnc1C1c2ccccc2C(=O)N1Cc1cccnc1 (configuration not stated),-2,nt,3,nt
COC(=O)CSc1nc2sc3c(c2c(=O)n1-c1ccc(OC)cc1)CCN(C)C3,0,nt,1,5%
CCOC(=O)c1ccc(S(=O)(=O)N2CCC(C(=O)NCC3COc4ccccc4O3)CC2)cc1 (configuration not stated),10,nt,-6,nt
CCCCCC1=C2CNC(CCC)(C(=O)OC)C=C2C(C)C1=O (configuration not stated),nt,6%,nt,nt
O=C(Nc1nc2ccccc2[nH]1)c1ccc(S(=O)(=O)N2CCOCC2)cc1,-1,11%,nt,-8%
Oc1ccc(C=NNC(=S)Nc2ccc(F)cc2)c(O)c1,-80*,nt,-93*,nt
COc1ccc(N2C(=O)[C@@H]3[C@H](C2=O)[C@H]2C=CC=NN2[C@@H]3C(=O)Nc2ccc(Cl)cc2)cc1,-3,8.9µM*,-6,nt
CCN(CC(=O)NCc1ccc(F)cc1)C(=O)/C=C/c1ccco1,-8,13µM*,nt,0%
